Only a selection was taken, and hits are over-represented in it overall.
Dicer processing = blocks human Dicer maturation of pre-miR-21 | Q9UPY3 | cat-ELCCA pre-miR-21 Dicer processing, chemiluminescence; active compounds read high | z-score at 25 µM | 47,000 compounds, 6% hits; in the data active = z-score above about 3, passing the limit was not always enough;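 also: higher signal means more uncleaved substrate so more Dicer inhibition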
Numbers stand for hits; 0 = inactive.

SMILES	Dicer processing
CCCCc1c(C)c(C#N)c2nc3ccccc3n2c1N1CCN(CCO)CC1	0
C/C(=N\N=C1\NC(=O)C(CC(=O)O)S1)c1ccccc1Cl (stereo unspecified)	0
Clc1ccc(Cn2c(-c3cncs3)nc3ccccc32)cc1	0
CC(C)(CC(=O)O)CC(=O)NCc1csc2ccccc12	4.45
CCCCOC(=O)C1=C(C)NC2=C(C(=O)CC(C)(C)C2)C1c1ccccc1Br (stereo unspecified)	0
O=C(NC(=S)N1CCc2ccccc21)c1cncc(C#Cc2ccccc2)c1	3.8
CC(C)(C)NC(=O)c1nn2c(c1Cl)NC(c1ccccc1)CC2C(F)(F)F (stereo unspecified)	0
COC(=O)C1=C(C)NC2=C(C(=O)CC(C)(C)C2)C1c1ccc(C(=O)OC)cc1 (stereo unspecified)	0
Cc1ccc(S(=O)(=O)c2nc(-c3cccs3)oc2NCc2ccccc2)cc1	0
O=C(NC(Cc1ccccc1)C(=O)O)c1ccc(C(=O)NC(Cc2ccccc2)C(=O)O)cc1 (stereo unspecified)	0
